Results filed as inconclusive are left out. Activity calls are given as the source filed them. How the source made its calls, unless noted: active means hit-call score of the fitted dose curve at least 0.9, where 1 is the maximum; inactive means score below 0.9.
How the values were obtained:
[1] = target: Hepatocyte nuclear factor 4-alpha (Homo sapiens) (UniProt P41235); experiment: ATG_HNF4a_TRANS: Attagene TRANS-FACTORIAL HepG2 Assay for human Hepatocyte Nuclear Factor 4 alpha (HNF4a) (AID 2282982; active means hit-call score of the fitted dose curve at least 0.9, where 1 is the maximum); settings: HepG2 HNF4a transactivation reporter, mRNA readout
Chain of Hepatocyte nuclear factor 4-alpha (Homo sapiens) (P41235 whole entry, looked up): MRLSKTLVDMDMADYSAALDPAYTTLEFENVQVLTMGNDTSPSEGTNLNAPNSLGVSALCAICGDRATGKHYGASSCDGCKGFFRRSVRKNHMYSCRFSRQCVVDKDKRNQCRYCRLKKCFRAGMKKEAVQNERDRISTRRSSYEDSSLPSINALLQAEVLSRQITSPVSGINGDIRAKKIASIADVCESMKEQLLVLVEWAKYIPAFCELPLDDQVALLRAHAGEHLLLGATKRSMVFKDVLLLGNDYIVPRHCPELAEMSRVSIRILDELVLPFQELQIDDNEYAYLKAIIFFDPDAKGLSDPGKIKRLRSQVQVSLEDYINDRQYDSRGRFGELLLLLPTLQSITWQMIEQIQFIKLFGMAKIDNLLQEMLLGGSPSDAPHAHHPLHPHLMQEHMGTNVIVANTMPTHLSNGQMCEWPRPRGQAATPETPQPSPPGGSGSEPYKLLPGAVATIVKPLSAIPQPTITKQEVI
Procedure, shortened: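 Multiplexed reporter assay: transfected HepG2, 24 h exposure, total RNA → oligo(dT) RT → PCR → 6-FAM extension → HpaI digest → CE fluorescence. DMSO = negative control.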

[2] = ATG_M_32_TRANS: Attagene TRANS-FACTORIAL HepG2 Assay for M32 Transcription Factor (Internal Marker) (AID 2282984; active means hit-call score of the fitted dose curve at least 0.9, where 1 is the maximum;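 further: transcript level of a background control reporter unit measured by RT-PCR and capillary electrophoresis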); settings: HepG2 Attagene TRANS M32 internal marker reporter
Procedure, shortened: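 Cell-based TRANS-format assay in HepG2: exogenous chimeric GAL4 reporter units transiently expressed, compounds applied 24 h. Reporter mRNA detected by RT-PCR plus capillary electrophoresis; this readout is an internal background marker.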

[3] = target: Nuclear receptor subfamily 4 group A member 2 (Homo sapiens) (UniProt P43354); experiment: ATG_NURR1_TRANS: Attagene TRANS-FACTORIAL HepG2 Assay for human Nuclear Receptor Related Protein 1 (NURR1) (AID 2282985; active means hit-call score of the fitted dose curve at least 0.9, where 1 is the maximum); settings: HepG2 Attagene TRANS reporter, mRNA readout
Chain of Nuclear receptor subfamily 4 group A member 2 (Homo sapiens) (P43354 whole entry, looked up, the tested form may be a part): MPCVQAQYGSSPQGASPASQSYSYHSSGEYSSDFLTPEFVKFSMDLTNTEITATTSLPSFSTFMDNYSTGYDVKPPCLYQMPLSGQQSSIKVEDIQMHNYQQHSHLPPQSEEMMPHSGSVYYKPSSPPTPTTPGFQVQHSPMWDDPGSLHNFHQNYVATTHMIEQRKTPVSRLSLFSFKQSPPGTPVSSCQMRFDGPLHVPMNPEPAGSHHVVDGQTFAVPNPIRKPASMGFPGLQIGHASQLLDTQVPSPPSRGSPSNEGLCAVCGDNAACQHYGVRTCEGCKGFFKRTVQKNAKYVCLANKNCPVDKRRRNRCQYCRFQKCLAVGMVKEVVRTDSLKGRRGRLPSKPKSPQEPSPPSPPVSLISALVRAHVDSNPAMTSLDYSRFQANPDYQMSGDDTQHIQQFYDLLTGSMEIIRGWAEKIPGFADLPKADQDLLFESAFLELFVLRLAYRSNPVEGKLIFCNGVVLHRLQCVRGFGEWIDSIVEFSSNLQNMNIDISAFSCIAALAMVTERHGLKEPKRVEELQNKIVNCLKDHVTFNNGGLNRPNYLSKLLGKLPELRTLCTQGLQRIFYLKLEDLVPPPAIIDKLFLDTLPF
Procedure, shortened: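 Measures transcriptional activation by an exogenous NR-Gal4 chimera in transfected HepG2 liver cells. After 24 h, reporter RNA is reverse-transcribed, amplified and resolved by capillary electrophoresis; DMSO defines baseline.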

[4] = target: Transcriptional activator Myb (Homo sapiens) (UniProt P10242); experiment: ATG_Myb_CIS: Attagene CIS-FACTORIAL HepG2 Assay for human Myeloblastosis (Myb) Proto-Oncogene Transcription Factor (AID 2282986); settings: HepG2 Attagene CIS-FACTORIAL Myb reporter transcription; actives raise or lower the signal
Chain of Transcriptional activator Myb (Homo sapiens) (P10242 whole entry, looked up): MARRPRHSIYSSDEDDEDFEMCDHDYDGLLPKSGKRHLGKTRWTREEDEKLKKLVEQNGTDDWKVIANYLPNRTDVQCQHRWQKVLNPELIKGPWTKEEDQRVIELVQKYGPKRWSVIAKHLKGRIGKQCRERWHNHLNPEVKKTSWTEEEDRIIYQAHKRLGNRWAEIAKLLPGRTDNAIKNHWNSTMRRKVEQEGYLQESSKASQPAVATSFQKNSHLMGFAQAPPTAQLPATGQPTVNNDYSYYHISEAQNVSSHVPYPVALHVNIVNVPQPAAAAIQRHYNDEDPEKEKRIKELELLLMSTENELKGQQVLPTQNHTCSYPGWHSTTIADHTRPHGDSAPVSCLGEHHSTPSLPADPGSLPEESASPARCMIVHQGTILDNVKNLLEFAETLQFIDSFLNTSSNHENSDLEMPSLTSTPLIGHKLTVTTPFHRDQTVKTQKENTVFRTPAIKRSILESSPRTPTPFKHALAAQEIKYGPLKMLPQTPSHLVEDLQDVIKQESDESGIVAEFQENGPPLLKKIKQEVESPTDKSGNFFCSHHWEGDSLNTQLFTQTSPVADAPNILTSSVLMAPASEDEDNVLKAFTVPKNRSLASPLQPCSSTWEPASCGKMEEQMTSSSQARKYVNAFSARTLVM
Procedure, shortened: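 Reporter mRNA is quantified by RT-PCR and capillary electrophoresis 24 h after dosing HepG2 cells transfected with cis-regulated reporter units, which track endogenous transcription factor activity. Gain and loss of signal are fitted versus DMSO baseline.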

[5] = target: Nuclear respiratory factor 1 (Homo sapiens) (UniProt Q16656); experiment: ATG_NRF1_CIS: Attagene CIS-FACTORIAL HepG2 Assay for human Nuclear Respiratory Factor 1 (NRF1) Orphan Gene (AID 2282987); settings: HepG2 NRF1 cis-element reporter, Attagene multiplex; actives raise or lower the signal
Chain of Nuclear respiratory factor 1 (Homo sapiens) (Q16656 whole entry, looked up): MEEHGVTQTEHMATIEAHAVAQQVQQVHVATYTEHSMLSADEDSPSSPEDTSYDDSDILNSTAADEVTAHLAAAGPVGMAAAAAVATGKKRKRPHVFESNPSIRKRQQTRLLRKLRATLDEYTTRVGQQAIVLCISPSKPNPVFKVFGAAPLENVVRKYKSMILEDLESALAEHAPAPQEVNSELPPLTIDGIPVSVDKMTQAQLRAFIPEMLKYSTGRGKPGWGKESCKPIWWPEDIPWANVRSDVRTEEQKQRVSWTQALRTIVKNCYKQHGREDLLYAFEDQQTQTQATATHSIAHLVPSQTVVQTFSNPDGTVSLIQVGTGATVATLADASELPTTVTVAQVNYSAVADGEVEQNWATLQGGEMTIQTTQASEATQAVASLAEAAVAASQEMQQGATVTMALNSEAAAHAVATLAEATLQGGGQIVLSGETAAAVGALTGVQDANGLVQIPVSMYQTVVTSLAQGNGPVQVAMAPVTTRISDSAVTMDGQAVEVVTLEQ
Procedure, shortened: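 Endogenous NRF1-driven reporter transcription in transfected HepG2 cells after 24 h treatment. Readout: RT-PCR products, 6-FAM labelled and resolved by capillary electrophoresis; changes fitted both directions relative to DMSO.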

[6] = ATG_NFI_CIS: Attagene CIS-FACTORIAL HepG2 Assay for human Nuclear Factor I (NFI) (AID 2282989); settings: HepG2 cis-regulatory reporter, NFI response element transcription; actives raise or lower the signal
Procedure, shortened: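 HepG2 cells transiently transfected with cis-element-driven multiplexed reporter transcription units, dosed for 24 h. Reporter mRNA quantified by RT-PCR, fluorescent labelling, HpaI digestion and capillary electrophoresis; bidirectional fit versus DMSO baseline.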

[7] = target: Myc proto-oncogene protein (Homo sapiens) (UniProt P01106); experiment: ATG_Myc_CIS: Attagene CIS-FACTORIAL HepG2 Assay for human Myelocytomatosis (Myc) Proto-Oncogene Transcription Factor (AID 2282990); settings: HepG2, Attagene cis-reporter transcription factor activity; actives raise or lower the signal
Chain of Myc proto-oncogene protein (Homo sapiens) (P01106 whole entry, looked up): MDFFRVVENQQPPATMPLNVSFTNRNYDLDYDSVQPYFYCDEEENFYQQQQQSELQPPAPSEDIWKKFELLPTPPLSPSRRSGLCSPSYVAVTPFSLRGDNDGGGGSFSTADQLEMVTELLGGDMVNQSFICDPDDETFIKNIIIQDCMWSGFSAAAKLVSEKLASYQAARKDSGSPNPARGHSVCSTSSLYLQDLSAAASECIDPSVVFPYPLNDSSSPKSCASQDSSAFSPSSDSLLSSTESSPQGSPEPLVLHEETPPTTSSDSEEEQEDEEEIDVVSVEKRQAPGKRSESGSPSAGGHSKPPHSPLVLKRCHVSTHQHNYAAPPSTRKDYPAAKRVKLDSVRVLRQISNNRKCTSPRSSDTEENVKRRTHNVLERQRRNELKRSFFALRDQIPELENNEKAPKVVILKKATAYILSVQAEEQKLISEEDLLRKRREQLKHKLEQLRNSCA
Procedure, shortened: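 Cells of the HepG2 human liver line bear multiple cis-driven reporter transcription units. Reporter mRNA after 24 h exposure is reverse-transcribed, amplified, labelled and resolved by capillary electrophoresis, with gain- or loss-of-signal fitting relative to DMSO.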

[8] = ATG_M_06_TRANS: Attagene TRANS-FACTORIAL HepG2 Assay for M06 Transcription Factor (Internal Marker) (AID 2282983; active means hit-call score of the fitted dose curve at least 0.9, where 1 is the maximum;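 further: reporter transcript level by RT-PCR then capillary electrophoresis fluorescence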); settings: HepG2 Attagene TRANS M06 internal marker reporter
Procedure, shortened: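 Multi-reporter-transfected HepG2, 24 h treatment; reporter transcripts quantified via RT-PCR, primer-extension labelling and CE. DMSO-normalized gain-of-signal fit.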

Measured: outcome

CC(C)[C@@H]1CC[C@@H](C)C[C@H]1O
not listed: [8]
inactive: all other assays above

C=Cc1ccc(O)c(OC)c1
not listed: [3] | [8]
inactive: all other assays above

O=C1Cc2ccccc2N1c1c(Cl)cccc1Cl
inactive: all assays above

From PubChem BioAssay (EPA / NIEHS)
